Laboratory results published in PubChem BioAssay AID1159580 (chemical genetic matrix, 2015).
Values joined by “and” are separate entries in the source; they are usually repeats but may differ in a detail not shown here. Equal values may be shown once. About 2,000 (36%) of roughly 5,500 compounds were called active. About 18% were inconclusive and are not listed. No stated cut-off is given here; in the data, active means normalized growth mostly below about 0.91 (no sharp cut-off); inconclusive means no clear call, values can overlap the other calls; inactive means mostly above about 0.92. The list shows a part of the results.

Assay: chemical genetic growth profiling, strain panel (AID 1159580);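 further: tested at 20 µM; growth read once vehicle control cultures reached saturation at 30 °C; 1 = growth at the plate median or of vehicle wells; lower values mean less growth of the strain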
Conditions: S. cerevisiae deletion strains, growth OD

Measured: normalized growth

COc1ccc(CC(=O)c2ccc(O)cc2O)cc1
inactive: locus YAL021C, strain ccr4, hits give low values 0.998 | locus YAL026C, strain drs2, hits give low values 0.954 | locus YAL030W, strain snc1, hits give low values 0.985 | locus YBL061C, strain skt5, hits give low values 0.986 | locus YBR009C, strain hhf1, hits give low values 0.937 | locus YBR021W, strain FUR4, hits give low values 0.894 | locus YBR023C, strain chs3, hits give low values 0.958 | locus YBR171W, strain sec66, hits give low values 0.973 | locus YBR229C, strain ROT2, hits give low values 0.969 | locus YBR231C, strain swc5, hits give low values 0.989 | locus YBR279W, strain paf1, hits give low values 0.99 | locus YCL011C, strain gbp2, hits give low values 0.973 | locus YCL016C, strain dcc1, hits give low values 0.961 | locus YCL029C, strain bik1, hits give low values 0.953 | locus YCL061C, strain MRC1, hits give low values 0.965 | locus YCL069W, strain vba3, hits give low values 0.982 | locus YCR088W, strain abp1, hits give low values 0.988 | locus YDL005C, strain med2, hits give low values 1.01 | locus YDL035C, strain GPR1, hits give low values 0.94 | locus YDL040C, strain nat1, hits give low values 0.977 | locus YDL074C, strain BRE1, hits give low values 0.848 | locus YDL101C, strain DUN1, hits give low values 0.969 | locus YDL185W, strain tfp1, hits give low values 0.983 | locus YDR001C, strain nth1, hits give low values 0.992 | locus YDR069C, strain doa4, hits give low values 1 | locus YDR101C, strain arx1, hits give low values 0.956 | locus YDR159W, strain sac3, hits give low values 0.96 | locus YDR162C, strain NBP2, hits give low values 0.872 | locus YDR297W, strain sur2, hits give low values 0.988 | locus YDR334W, strain swr1, hits give low values 0.991 | locus YDR335W, strain msn5, hits give low values 0.975 | locus YDR388W, hits give low values 0.963 | locus YDR502C, strain sam2, hits give low values 0.924 | locus YEL003W, strain gim4, hits give low values 0.969 | locus YEL037C, strain rad23, hits give low values 0.997 | locus YEL061C, strain CIN8 (second series), hits give low values 0.994 | locus YER015W, strain faa2, hits give low values 0.971 | locus YER016W, strain bim1, hits give low values 0.996 | locus YER110C, hits give low values 0.975 | locus YER111C, strain swi4, hits give low values 0.998 | locus YER155C, strain BEM2, hits give low values 0.956 | locus YER167W, strain BCK2, hits give low values 0.962 | locus YFR010W, strain ubp6, hits give low values 1.01 | locus YGL078C, strain dbp3, hits give low values 0.983 | locus YGL167C, strain pmr1, hits give low values 0.984 | locus YGL173C, strain kem1, hits give low values 0.979 | locus YGL227W, strain vid30, hits give low values 0.997 | locus YGL240W, strain doc1, hits give low values 0.925 | locus YGL248W, strain PDE1, hits give low values 0.922 | locus YGL253W, strain hxk2, hits give low values 0.982 | locus YGR135W, strain pre9, hits give low values 0.934 | locus YGR252W, strain gcn5, hits give low values 0.841 | locus YHR013C, strain ard1, hits give low values 0.963 | locus YHR027C, strain rpn1, hits give low values 0.987 | locus YHR030C, strain SLT2, hits give low values 0.953 and 0.949 | locus YHR079C, strain IRE1 (second series), hits give low values 0.978 | locus YHR079C, strain IRE1, hits give low values 0.959 | locus YHR094C, strain hxt1, hits give low values 0.982 | locus YHR129C, strain ARP1, hits give low values 0.968 | locus YHR142W, strain chs7, hits give low values 0.925 | locus YHR200W, strain rpn10, hits give low values 0.956 | locus YIL066C, strain RNR3, hits give low values 0.953 | locus YIL073C, strain SPO22, hits give low values 0.866 | locus YIL125W, strain kgd1, hits give low values 1 | locus YIR030C, strain dcg1, hits give low values 0.972 | locus YJL092W, strain hpr5, hits give low values 0.987 | locus YJL095W, strain BCK1 (second series), hits give low values 0.981 | locus YJL095W, strain BCK1, hits give low values 0.812 and 0.951 | locus YJL115W, strain asf1, hits give low values 1.01 | locus YJL129C, strain trk1, hits give low values 0.931 | locus YJL134W, strain LCB3, hits give low values 0.981 | locus YJL154C, strain vps35, hits give low values 0.992 | locus YJL164C, strain tpk1, hits give low values 0.952 | locus YJL166W, strain qcr8, hits give low values 0.944 | locus YJL168C, strain set2, hits give low values 0.972 | locus YJL187C, strain SWE1 (second series), hits give low values 0.958 | locus YJL187C, strain SWE1, hits give low values 0.987 | locus YJR066W, strain TOR1, hits give low values 0.93 | locus YKL009W, strain mrt4, hits give low values 0.956
active: locus YDL192W, strain arf1, hits give low values 0.865 | locus YDR137W, strain rgp1, hits give low values 0.733 | locus YDR195W, strain ref2 1.19 [resistant] | locus YDR318W, strain mcm21, hits give low values 0.912 | locus YDR392W, strain spt3, hits give low values 0.455 | locus YER155C, strain BEM2 (second series), hits give low values 0.768 | locus YGL086W, strain mad1, hits give low values 0.928
